The values that follow come from PubChem BioAssay (NCATS).

A short description of assay [1]: Cytotoxicity counterscreen for inhibitors of SARS-CoV-2 cell entry (AID 1645845). Further: nearly all actives have a fitted effect of over 50% in size. Further: potency means the concentration at half of the fitted maximal effect. On activity change, negative = cytotoxicity: on the % scale 0 is the no-effect control and ±100 the full control effect. To be noted: outcome: dose series up to 57.1 µM unless noted. In short, it runs like this: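 Counterscreen run in the same HEK293-ACE2 line as the pseudotyped-particle entry assay, without particles. Viability after 48 h at 37 C was read as ATP luminescence, scaled between cell-containing and cell-free wells.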
(In general: Counterscreens check selectivity or assay interference.)

Assay [2] is described as follows: Primary qHTS to identify inhibitors of SARS-CoV-2 cell entry (AID 1645846). Further: nearly all actives have a fitted effect of over 45% in size. Further: potency means the concentration at half of the fitted maximal effect. The following applies: SARS-CoV-2 pseudovirus cell entry assay, luminescence; activity change, negative = inhibition: at 57.1 µM (top of the series) unless noted. In short, it runs like this:
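Entry measured by luciferase signal 48 h after adding SARS-CoV-2-S pseudotyped MLV particles to HEK293-ACE2 cells preincubated 1 h with compounds. Normalisation: bald particles and spike particles.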

Assay [3] has as its target Nuclear receptor subfamily 1 group I member 3 (Homo sapiens) (UniProt Q14994). Description: Primary qHTS for antagonist of constitutive androstane receptor (CAR) against the NCATS DSHEA and TCM libraries (AID 1794836; active means well fitted curve in the direction sought with a large enough effect; an effect the other way counts as inactive or inconclusive;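 further: HepG2 cells stably expressing hCAR with CYP2B6 luciferase reporter stimulated by CITCO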). In short, it runs like this: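 HepG2-CYP2B6-hCAR cells, attached 5 h, given compounds plus CITCO agonist […], incubated 24 h at 37 C. Luciferase luminescence read, multiplexed with CellTiter-Fluor viability (Ex/Em 405/540 nm).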
A general note: In qHTS, concentration-response curves come from the screen itself.

Assay [4] can be described thus: VSVG counterscreen qHTS to identify inhibitors of SARS-CoV-2 cell entry (AID 1645847). Further: potency means the concentration at half of the fitted maximal effect; nearly all actives have a fitted effect of over 65% in size. In short, it runs like this: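 Luminescence read after 48 h infection at 37 C with VSV-G-pseudotyped MLV particles, following 1 h compound exposure of Expi293F cells stably expressing human ACE2; scaled between bald particle and VSV-G particle wells.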
Assay [5] is described as follows: MultiTox-Fluor Cytotoxicity Assay - LYMP1-002 - Dead Cells (AID 960; active means well fitted curve in the direction sought with a large enough effect; an effect the other way counts as inactive or inconclusive; further: potency means the concentration at half of the fitted maximal effect; nearly all actives have a fitted effect of over 60% in size). In short, it runs like this:
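Concentration-dependent increases in membrane-leaked protease activity are quantified in LYMP1-002 cells after 16 hr treatment; values are normalized against DMSO and tetraoctylammonium bromide (15 uM) controls and AC50 derived by Hill modeling.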

For assay [6], the target named is Phospholipid hydroperoxide glutathione peroxidase GPX4 (Homo sapiens) (UniProt P36969). Briefly: Primary qHTS Assay for Inhibitors of Recombinant Selenoprotein Glutathione Peroxidase 4 (GPX4) (AID 1845192; active means well fitted curve in the direction sought with a large enough effect; an effect the other way counts as inactive or inconclusive; further: on the % scale 0 is the no-effect control and ±100 the full control effect; nearly all actives have a fitted effect of over 65% in size). In short, it runs like this:
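Steps: GPX4 plus compound, 30 min RT; add GR/GSH/NADPH master mix; start with cumene hydroperoxide; read 340/450 nm fluorescence at 0 and 15 min. Finals were 200 nM GPX4, 1 mM GSH, 0.5 mM CHP, 0.5 mM NADPH, 100 nM GR.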

The nature of assay [7]: qHTS drug screen for cell cycle checkpoint inhibitors in PARPi-resistant BRCA-mutant ovarian cancer cell lines. (AID 1963452). The following applies: PEO1/OlaR viability, CellTiter-Glo luminescence, 96 h, stronger effect = lower value. In short, it runs like this:
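PEO1, PEO4 and PEO1/OlaR ovarian cancer cells, 600 per well, exposed 96 h at 37C to a dilution series. Viability read by CellTiter-Glo luminescence, normalized to DMSO and empty wells; activity summarized as Z-AUC.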

Assay [8] can be described thus: qHTS profiling of the MIPE4 collection as inhibitors of Plasmodium falciparum (3D7) proliferation (AID 743344; call rule not given here;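 further: scaled between DMSO vehicle wells and 0.29 µM artemisinin as full inhibition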). To be noted: P. falciparum 3D7 in erythrocytes, SYBR Green DNA fluorescence, 72 h; at 28.5 µM (top of the series). In short, it runs like this: (§1)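 Parasite DNA was quantified by SYBR Green I fluorescence (ex 485, em 535 nm) after overnight lysis in saponin/Triton buffer at room temperature. Cultures at 0.3% parasitemia and 2.5% hematocrit were first exposed to compound for 72 h at 37 C; signals were normalised to artemisinin (0.29 uM) and vehicle wells.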

Assay [9] can be described thus: qHTS profiling of the MIPE4 collection as inhibitors of Plasmodium falciparum (DD2) proliferation (AID 743345; call rule not given here). The following applies: P. falciparum Dd2 in erythrocytes, SYBR Green DNA, 72 h; at 28.5 µM (top of the series). In short, it runs like this:
as §1

A short description of assay [10]: qHTS profiling of the MIPE4 collection as inhibitors of Plasmodium falciparum (DD2) proliferation (Rep 2) (AID 743346; call rule not given here). The following applies: P. falciparum Dd2 in erythrocytes, SYBR Green DNA, 72 h; at 28.5 µM (top of the series). In short, it runs like this:
as §1

A short description of assay [11]: qHTS profiling of the MIPE4 collection as inhibitors of Plasmodium falciparum (HB3) proliferation (AID 743347; call rule not given here;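 further: plate controls were DMSO vehicle wells for no effect and artemisinin wells for full effect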). The following applies: P. falciparum HB3 in erythrocytes, SYBR Green DNA, 72 h; at 28.5 µM (top of the series). In short, it runs like this:
as §1

Structures are written as SMILES. Records with an inconclusive call do not appear. Activity calls are given as the source filed them. Unless noted, the call rests on the fitted dose curve.

Sequence of Nuclear receptor subfamily 1 group I member 3 (Homo sapiens) (Q14994 whole entry, looked up): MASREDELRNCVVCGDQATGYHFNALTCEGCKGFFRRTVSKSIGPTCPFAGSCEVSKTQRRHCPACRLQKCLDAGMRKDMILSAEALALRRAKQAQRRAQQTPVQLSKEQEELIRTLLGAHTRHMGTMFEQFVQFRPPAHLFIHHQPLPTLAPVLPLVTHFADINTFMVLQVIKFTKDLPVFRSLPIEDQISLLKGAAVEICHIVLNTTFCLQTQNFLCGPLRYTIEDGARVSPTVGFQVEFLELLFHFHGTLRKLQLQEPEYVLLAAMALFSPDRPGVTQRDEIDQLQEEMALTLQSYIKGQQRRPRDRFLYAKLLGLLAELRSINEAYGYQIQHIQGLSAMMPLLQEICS
Sequence of Phospholipid hydroperoxide glutathione peroxidase GPX4 (Homo sapiens) (P36969 whole entry, looked up): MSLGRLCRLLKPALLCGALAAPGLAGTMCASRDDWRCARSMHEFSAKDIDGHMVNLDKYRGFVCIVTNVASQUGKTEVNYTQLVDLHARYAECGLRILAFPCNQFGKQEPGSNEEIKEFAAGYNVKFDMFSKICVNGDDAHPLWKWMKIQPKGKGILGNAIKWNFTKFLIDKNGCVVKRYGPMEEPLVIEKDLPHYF

As to `O=C(NCCCNc1nc(Nc2cccc(CN3CCOCC3)c2)ncc1C1CC1)C1CCC1`, the Potency entry in [1] and in assay [2] was “inactive” throughout.
For `CC[C@H](CC[C@@H](C)[C@H]1CC[C@H]2[C@@H]3CC=C4C[C@@H](O)CC[C@]4(C)[C@H]3CC[C@]12C)C(C)C`, the Potency result in assay [1] and in [3] was “inactive” in each case. Moreover, the activity change, negative = inhibition in [2] was -9.4%.
Take `Cn1cc(/C=C2\C(=O)Nc3cccnc32)c2ccccc21`: the Potency entry in [1] is “inactive”. Also, the activity change, negative = inhibition in assay [2] was -43.1%. In addition, the Potency in assay [4] was 0.152 µM (active).
Consider `COc1cc(/C=C/C(=O)CC(=O)/C=C/c2ccc(O)c(OC)c2)ccc1O`, for which the Potency in assay [5] and in assay [1] was 31.6 µM (active) throughout.
On to `CC1(C)C(=O)N(c2ccc(C#N)c(C(F)(F)F)c2)C(=S)N1Cc1ccc(-c2cn[nH]n2)cc1`, for which the Potency result in assay [1] and in assay [6] was “inactive” each time. In addition, the Z-AUC in assay [7] is 0.1 (inactive); in assay [7] (measured here: PEO1 parental Z-AUC) it was 0.427; in [7] (measured here: PEO4 Z-AUC) it was 0.68.
Regarding `CC(C)C(N)C(=O)OCC(CO)OCn1cnc2c(=O)[nH]c(N)nc21` (stereo unspecified), in assay [1], the Potency result was “inactive”. Moreover, the activity change, negative = inhibition in [2] was -6.77%.
Take `CN1CCN(c2ncc(-c3cc(Cl)cc(Cl)c3Cl)c(N)n2)CC1`: the parasite growth, % of DMSO control in assay [8] is 53.8%. Besides, in assay [9], the parasite growth remaining, % of DMSO control (lower = more inhibition) came out at 75.6%. This compound also yielded a parasite growth, % of control (lower = inhibition) in [10] of 39.8%. In [11], this compound displayed a growth, % of control of 81.9%. Besides, in assay [1], the Potency entry is “inactive”.
As for `C[C@H]1[C@H](C)CC[C@]2(C(=O)O)CC[C@]3(C)C(=CC[C@@H]4[C@@]5(C)CC[C@H](O)C(C)(C)[C@@H]5CC[C@]43C)[C@H]12`, the Potency result in [1] and in assay [3] was “inactive” in each case. In [2], the activity change, negative = inhibition is 0.662%.
With `COc1ccc(COc2ccc(Cc3cnc(N)nc3N)cc2OC)cc1`, the Potency result in [1] is “inactive”. In addition, in assay [2], the activity change, negative = inhibition was -52.5%. In addition, the Potency in [4] is 6.81 µM (active).
Take `O=C(NCc1ccccc1)c1csc(Nc2ccncn2)n1`: the parasite growth, % of DMSO control in assay [8] was found to be 30.1%. Moreover, the parasite growth, % of control (lower = inhibition) in assay [10] came out at 36.6%. In assay [11], this compound showed a growth, % of control of 31.7%. For the same compound, the Potency entry in assay [1] was “inactive”.
`COc1ccc2[nH]c(C(=O)N3CCC(CC(C)(C)O)CC3)cc2c1`: the Potency result in assay [1] and in [2] was “inactive” throughout.
As to `CN1CCN(C(=O)[C@H]2[C@@H](C(=O)O)[C@H]3CC[C@@H]2O3)CC1`, the activity change, negative = cytotoxicity in [1] was 2.39% [at 11.3 µM] (inactive). In assay [2], the activity change, negative = inhibition was -6.02% [at 11.3 µM].
Consider `CCn1c(=O)c(-c2ccc(-c3cncc(C)n3)cc2Cl)cc2cnc(NCCC3CCN(C)CC3)nc21`, for which, in assay [2], the Potency was 3.16 µM (active).
As to `COc1ccc(C(=O)C2CCN(CC(=O)N(Cc3nc4c(c(=O)[nH]3)COCC4)CC3CC3)CC2)cc1`, the Potency entry in [1] is “inactive”. Also, the activity change, negative = inhibition in assay [2] is -20.6%. Also, in [4], the Potency was 8.57 µM (active).
Take `NS(=O)(=O)c1ccc(Cc2c(-c3cccc(-c4ccccc4)c3)nn(-c3nc(C(=O)O)cs3)c2CC2CC2)cc1`: the Potency entry in assay [1] is “inactive”. The activity change, negative = inhibition in [2] is -32.8%. Further, the Potency in assay [4] is 8.57 µM (active).
Consider `CN1CC[C@@H](NC(=O)Nc2ccc(C#N)cc2)C[C@@H]1c1nc2ccccc2[nH]1`, for which the Potency entry in assay [1] was “inactive”. In addition, the activity change, negative = inhibition in [2] was -7.47%. Besides, the Potency in [4] was 24.1 µM (active).
